Among the data in the supplement of paper PMC10681739 are ETS1 binding intensity and RUNX1 binding intensity values, retold here.

Test [1] deals with T1, ETS1 (UniProt P14921).
T1 sequence: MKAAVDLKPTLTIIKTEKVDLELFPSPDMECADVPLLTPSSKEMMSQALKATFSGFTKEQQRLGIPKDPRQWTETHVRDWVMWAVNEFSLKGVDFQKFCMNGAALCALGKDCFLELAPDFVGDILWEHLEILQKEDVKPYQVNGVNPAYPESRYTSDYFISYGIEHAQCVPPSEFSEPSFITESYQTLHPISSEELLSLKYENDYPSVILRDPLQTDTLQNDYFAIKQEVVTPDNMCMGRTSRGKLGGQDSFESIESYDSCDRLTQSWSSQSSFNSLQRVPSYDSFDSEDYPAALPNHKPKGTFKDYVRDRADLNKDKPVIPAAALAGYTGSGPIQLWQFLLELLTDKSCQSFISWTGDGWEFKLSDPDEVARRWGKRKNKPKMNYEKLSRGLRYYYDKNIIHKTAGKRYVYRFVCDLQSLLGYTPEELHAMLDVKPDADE
In words: ETS1 binding intensity (PBM fluorescence), ETS1 alone (arbitrary fluorescence units); higher = stronger binding. The following applies: ETS1 concentration 1 nM; RUNX1 concentration 0 nM.

The target in test [2] is T1, ETS1. In words: ETS1 binding intensity (PBM fluorescence) in presence of RUNX1, normalised to ETS1-only experiment (arbitrary fluorescence units); higher = stronger binding. As to conditions: ETS1 concentration 1 nM; RUNX1 concentration 25 nM.
Another test addresses RUNX1 (UniProt Q01196). The test can be described thus: RUNX1 binding intensity (PBM fluorescence), RUNX1 alone (arbitrary fluorescence units); higher = stronger binding. As to conditions: RUNX1 concentration 2 nM; ETS1 concentration 0 nM. The protocol:
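Cooperative gcPBM on 36-bp genomic probes with neighbouring ETS1 and RUNX1 sites. Recombinant human RUNX1 (2 nM) was incubated alone or with ETS1 (25 nM) and detected with anti-RUNX1 antibody plus Alexa488 secondary. Values are medians over 4 replicate spots; the RUNX1+ETS1 data were normalised to the RUNX1-only data. The probes sit in constant array flanks that are not printed.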
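Wherever RUNX1 binding intensity (PBM fluorescence), RUNX1 alone is given: Full-length recombinant human RUNX1 bound to double-stranded 36-bp genomic probes on a high-density microarray, scored as Alexa488 fluorescence per spot via anti-RUNX1 antibody, median of four replicate spots.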

Sequence of RUNX1 (Q01196 whole entry): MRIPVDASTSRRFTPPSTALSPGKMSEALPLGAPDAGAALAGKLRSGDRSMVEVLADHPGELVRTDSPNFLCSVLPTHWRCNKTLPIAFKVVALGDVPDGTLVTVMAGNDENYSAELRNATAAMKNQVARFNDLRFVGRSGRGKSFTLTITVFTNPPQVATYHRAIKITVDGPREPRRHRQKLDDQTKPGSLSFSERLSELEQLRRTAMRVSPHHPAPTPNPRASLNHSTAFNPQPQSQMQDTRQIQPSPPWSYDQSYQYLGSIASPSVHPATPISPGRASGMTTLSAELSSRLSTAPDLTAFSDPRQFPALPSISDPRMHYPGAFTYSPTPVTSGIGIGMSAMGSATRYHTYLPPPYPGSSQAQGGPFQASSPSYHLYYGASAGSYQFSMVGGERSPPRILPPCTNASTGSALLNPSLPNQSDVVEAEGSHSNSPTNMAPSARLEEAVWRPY

In the case of ATGACTTCGAGGAAGTCTTCAGAAACCACAGGCTGA, the figures for the ETS1 binding intensity in the test with ETS1 [1] and with ETS1 [2] were 405 and 1430, respectively.

For the sequence GATGGTGTCTTTTGGGGATGTGGGTTTGGGGGATGG, the ETS1 binding intensity with ETS1 [1] is 564; in the test with ETS1 [2] it was 1610. In the test with RUNX1, this sequence registered an RUNX1 binding intensity of 835.

On to GTGGATTTCACATCCTGTCCTAGCGGTATGTTTGTC, for which the ETS1 binding intensity with ETS1 [1] was 1470; with ETS1 [2], 1610. In the test with RUNX1, this sequence returned an RUNX1 binding intensity of 783.

Turning to CACTTCCCGTGGGAGGATCTTGGGCTGCGGCTAGGG, the ETS1 binding intensity was found to be 421 with ETS1 [1] and 802 with ETS1 [2]. Further, the RUNX1 binding intensity with RUNX1 was 803.

For ATGTTTGGGGCCGGAAGTGGGTTGGAGGTGTGGCGG, the ETS1 binding intensity in the test with ETS1 [1] was found to be 24700; with ETS1 [2] it was 23800. The sequence further yielded an RUNX1 binding intensity in the test with RUNX1 of 706.

With GCACCGTACCCGGAACTGCTCCCTCCCGCAGGCGCA, the ETS1 binding intensity with ETS1 [1] amounted to 539; with ETS1 [2], 540. Also, in the test with RUNX1, the RUNX1 binding intensity was found to be 930.

Consider CACTGATTAAGAGGAAGTGTGTGTGGTTATTACCGT, for which the results for the ETS1 binding intensity in the test with ETS1 [1] and with ETS1 [2] were 1980 and 8330, respectively. Further, the RUNX1 binding intensity with RUNX1 stood at 804.

In the case of GCCACACCCCCTTCCTGTTGTGTGTGGGGATTCATG, the ETS1 binding intensity was 744 with ETS1 [1] and 696 with ETS1 [2].

TCCTTTTCCGGTGGCGGCGCCGCGCGGTGAGGTTGT: the ETS1 binding intensity in the test with ETS1 [1] was determined as 754; in the test with ETS1 [2], 615. Besides, the RUNX1 binding intensity with RUNX1 worked out at 731.

As to CTCACCCCTGGAGGATGTGGGTTTCCAGGCTGACAG, the results for the ETS1 binding intensity in the test with ETS1 [1] and with ETS1 [2] were 836 and 2130, respectively. Further, the RUNX1 binding intensity with RUNX1 turned out to be 849.

As to TACAGCTGGAACGTCCTGTGGTTAACATTCTGCTCT, the ETS1 binding intensity is 423 in the test with ETS1 [1] and 568 with ETS1 [2]. This sequence also yielded an RUNX1 binding intensity with RUNX1 of 1130.

For the sequence AGCGCTTCCTGGCTCCGGCCCCGCCCCTGCGGTCGG, the ETS1 binding intensity amounted to 484 with ETS1 [1] and 1110 with ETS1 [2]. In the test with RUNX1, the RUNX1 binding intensity worked out at 942.

As to CATGTGCTTCCGGCTTGATCTGTGGTTATTCTGGTT, the ETS1 binding intensity came out at 1370 with ETS1 [1] and 2980 with ETS1 [2]. In the test with RUNX1, this sequence gave an RUNX1 binding intensity of 1270.

Regarding CTTTGTTGAAAAGGATGTGGTCATCTGATCTTGCTG, the ETS1 binding intensity with ETS1 [1] stood at 1070; with ETS1 [2] it was 3320. The RUNX1 binding intensity with RUNX1 turned out to be 864.

Regarding ACAGCATTTCCTGGTGGCCAGATATCTGAGGTTTCA, the ETS1 binding intensity with ETS1 [1] was 426; with ETS1 [2], 539.

As to CCAACGAGCACTTCCGCTTCCCGCAGCTCCAGCGGC, the ETS1 binding intensity with ETS1 [1] was 2400; with ETS1 [2], 4270. The RUNX1 binding intensity with RUNX1 is 914.

As for CTGCCGCTGCCTTCCGCCCCCACACACGCACACCAC, the ETS1 binding intensity in the test with ETS1 [1] came out at 686; with ETS1 [2], 741. For the same sequence, the RUNX1 binding intensity with RUNX1 is 1240.

With GAACTTCCGGGACCACGTGACGTAGAACCACAACAA, the ETS1 binding intensity stood at 587 with ETS1 [1] and 1100 in the test with ETS1 [2]. Besides, the RUNX1 binding intensity with RUNX1 was 815.

Consider AAAACAACTCCAGGATGTGGTTTTACTCAGAATGTA, for which the ETS1 binding intensity with ETS1 [1] was determined as 1310; with ETS1 [2], 7410. In the test with RUNX1, the RUNX1 binding intensity worked out at 928.

Take GTGGCGAAAGTGCGGATGCGAAACCGCTGGCTCGGC: the ETS1 binding intensity in the test with ETS1 [1] stood at 587; with ETS1 [2], 1060. Further, in the test with RUNX1, the RUNX1 binding intensity was 782.

Consider CTCCCCCTTTTTTTCCTGTGGTTTCATTGCATGTTG, for which the ETS1 binding intensity in the test with ETS1 [1] came out at 454; with ETS1 [2] it was 566. In the test with RUNX1, this sequence came in with an RUNX1 binding intensity of 6430.

Turning to TCGCTTCCGGTGTCGGTTACAGACTGTGGTTGCCAT, the figures for the ETS1 binding intensity in the test with ETS1 [1] and in the test with ETS1 [2] were 3090 and 6190, respectively. Further, the RUNX1 binding intensity in the test with RUNX1 was 906.

Turning to GACATCCAGGAAGTGGTGAGAAACCACGTGTGTGTT, the ETS1 binding intensity in the test with ETS1 [1] was determined as 1630; with ETS1 [2], 4150. This sequence showed an RUNX1 binding intensity with RUNX1 of 747.

As for GAGCATAGCCTAGCAGGATGTGGTTAAATACATTTG, the ETS1 binding intensity in the test with ETS1 [1] is 3320; with ETS1 [2], 32800. The same sequence registered an RUNX1 binding intensity with RUNX1 of 747.

CCAGCCACTTCCGCTCGTCCGCCTAATACCGCGCCT: the ETS1 binding intensity in the test with ETS1 [1] was found to be 2130; with ETS1 [2], 2430. Besides, the RUNX1 binding intensity with RUNX1 is 1420.

As for CGTGTGGGAGGCCGGAAGTTGCGGCTTCATTACTCG, the ETS1 binding intensity was 20400 in the test with ETS1 [1] and 51000 with ETS1 [2]. Also, in the test with RUNX1, the RUNX1 binding intensity amounted to 845.

Regarding AGACCCGGATATGCGCCGGGGACCCCCAGACCGCGC, the ETS1 binding intensity with ETS1 [1] came to 743; in the test with ETS1 [2], 697. The RUNX1 binding intensity with RUNX1 is 733.

Turning to GTGTGAAGGAAGTGTGAGATCAAACCACAGCTGGGT, the results for the ETS1 binding intensity with ETS1 [1] and in the test with ETS1 [2] were 457 and 901, respectively. The sequence also gave an RUNX1 binding intensity in the test with RUNX1 of 874.

In the case of AGGAGAAGGAAGAGGATGTTGAGGTTGGGGGAAACC, the ETS1 binding intensity was determined as 1610 with ETS1 [1] and 2530 with ETS1 [2]. This sequence returned an RUNX1 binding intensity with RUNX1 of 726.

Take AACCAAGAGGATTTCCTGCCCACACACTCAGCGTCT: the ETS1 binding intensity in the test with ETS1 [1] was 870; with ETS1 [2], 751.

For the sequence TGCCACCTGCTTCCTGCCTGTGTAGCCACAAGGGAC, the ETS1 binding intensity was 783 in the test with ETS1 [1] and 960 with ETS1 [2]. Also, the RUNX1 binding intensity in the test with RUNX1 worked out at 910.

Regarding CTGAAGAGGAAATGTATTCCTCATGTTGTGGTTGGC, the ETS1 binding intensity is 742 in the test with ETS1 [1] and 1980 in the test with ETS1 [2]. For the same sequence, the RUNX1 binding intensity with RUNX1 stood at 860.

For the sequence TCAGGGGTGGGAGGAAGTGGTTAGGATCAGCCTGGG, the ETS1 binding intensity with ETS1 [1] worked out at 1910; with ETS1 [2], 3120. In the test with RUNX1, this sequence yielded an RUNX1 binding intensity of 776.

For GTTTCTCTGGCCAGGAAATTGAGGTTTCTGTTAGTC, the ETS1 binding intensity is 2010 in the test with ETS1 [1] and 3260 with ETS1 [2]. The RUNX1 binding intensity with RUNX1 was 851.

As to CCACTAGCAGGAAAACGGGCCGAGGGACCGCAAGCA, the ETS1 binding intensity in the test with ETS1 [1] came to 395; in the test with ETS1 [2] it was 688.

In the case of GCAAACGGAAGAGAGGAACGAAGGCCGCAGAGCTTG, the results for the ETS1 binding intensity with ETS1 [1] and in the test with ETS1 [2] were 486 and 481, respectively.

With ACAGGAAGTGAGGCTGTGAGGAGTTTGTGGTGTGTA, the ETS1 binding intensity with ETS1 [1] was determined as 2080; in the test with ETS1 [2] it was 4960.

For the sequence TGGAATTGAAAGGAAGCTGGCGCCACCGCAGAGGAC, the ETS1 binding intensity worked out at 658 in the test with ETS1 [1] and 2830 with ETS1 [2].

Turning to AGCTCCAGGAAGAGGGCCTGAAAACCAAACGGGGGA, the values for the ETS1 binding intensity in the test with ETS1 [1] and with ETS1 [2] were 408 and 474, respectively.

For TCACCCTCTCACTTCCTGCGGGTCCCAGGCTCAGGC, the ETS1 binding intensity with ETS1 [1] was determined as 896; with ETS1 [2], 790.

For the sequence TGACGGCCAGGAAGCCTGAAGCCGCAGGGGCCGCCG, the figures for the ETS1 binding intensity with ETS1 [1] and with ETS1 [2] were 345 and 595, respectively.

Turning to ACACCACTCAGGAAGACAAAGCCACACCTCACACCG, the values for the ETS1 binding intensity with ETS1 [1] and with ETS1 [2] were 487 and 440, respectively.

For TATGACCAGGGGAGGGAAGTGACCACAGCATATCAC, the figures for the ETS1 binding intensity with ETS1 [1] and with ETS1 [2] were 466 and 823, respectively.

As to CATGAGAAACATCCTGCCCAACCACCTGACTACAAG, the ETS1 binding intensity with ETS1 [1] is 492; with ETS1 [2], 511.
